Inconclusive results are not listed. Calls of active or inactive are those of the source. Calls come from the whole dose curve.
Assay: Primary qHTS to identify inhibitors of SARS-CoV-2 cell entry (AID 1645846); note: nearly all actives have a fitted effect of over 45% in size
Details: SARS-CoV-2 pseudovirus cell entry assay, luminescence; activity change, negative = inhibition: at 57.1 µM (top of the series) unless noted
Outline: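 Using luciferase-reporting pseudoviruses carrying Wuhan-Hu-1 spike, the screen tracks entry into stably ACE2-expressing cells over 48 hr. Activity is expressed relative to spike particles versus particles lacking any fusion protein.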
Potency is the fitted concentration of half-maximal effect.

| Compound | activity change, negative = inhibition | Potency |
| --- | --- | --- |
| FC(F)(F)c1ccc(CNc2ccc(Cc3c[nH]c4ncc(Cl)cc34)cn2)cn1 | -1.72% | – |
| Cn1cc(-c2cnn3c(N)c(Br)c([C@@H]4CCCNC4)nc23)cn1 | – | 35.5 µM (active) |
| C/C(=N\NC(=S)N1CCC1)c1ccccn1 | -96.5% | – |
| COc1cc2c(NC3CCN(CC4CCCCC4)CC3)nc(N3CCCN(C(C)C)CC3)nc2cc1OCCCN1CCCCC1 | – | 3.16 µM (active) |
| Cc1c(O)cccc1C(=O)NC(CSc1ccccc1)C(O)CN1CC2CCCCC2CC1C(=O)NC(C)(C)C (stereo not given) | – | 31.6 µM (active) |

Reference: PubChem BioAssay (NCATS)
